# Results reported in the supplement of paper PMC8387472.
# Legend:
# Test in all cases: fraction of microhomology deletions among edited reads; higher = more MH deletions
# Conditions in all cases: mESC; 2uM; 72 h treatment, harvest day 5
# Rifapentine = compound: CO[C@H]1/C=C/O[C@@]2(C)Oc3c(C)c(O)c4c(O)c(c(/C=N/N5CCN(C6CCCC6)CC5)c(O)c4c3C2=O)NC(=O)/C(C)=C\C=C\[C@H](C)[C@H](O)[C@@H](C)[C@@H](O)[C@@H](C)[C@H](OC(C)=O)[C@@H]1C [Rifapentine]
# [1] = compound: COc1ccccc1-c1cc(Nc2cccc(CS(N)(=O)=O)c2)ncn1
# [2] = compound: C[C@@H]1CN(CC(=O)Nc2ccc3c(c2)Cc2cccc(-c4cc(=O)cc(N5CCOCC5)o4)c2S3)C[C@H](C)O1
# [3] = compound: Cc1cc(C)nc(SCC(=O)Nc2ncc(Cc3cccc4ccccc34)s2)n1
# [4] = compound: Cc1cccc(CC(=O)N2CCc3c2ccc(-c2cn(C)c4ncnc(N)c24)c3F)n1
# [5] = compound: NC(=O)c1ccc2nc(-c3ccc(Oc4ccc(Cl)cc4)cc3)[nH]c2c1 [Chk 2 inhibitor II (BML-277)]
# Tucidinostat (Chidamide) = compound: Nc1cc(F)ccc1NC(=O)c1ccc(CNC(=O)/C=C/c2cccnc2)cc1 [Tucidinostat (Chidamide)]
# Pemetrexed = compound: Nc1nc2[nH]cc(CCc3ccc(C(=O)N[C@@H](CCC(=O)O)C(=O)O)cc3)c2c(=O)[nH]1 [Pemetrexed]
# [6] = compound: Nc1ncnc2c1c(-c1cnc3[nH]ccc3c1)nn2C1CCCC1
# [7] = compound: O=C(c1cccc(Cl)c1F)N1CCN(Cc2cccc(Nc3nccs3)n2)CC1
Target,fraction of microhomology deletions among edited reads (Rifapentine),fraction of microhomology deletions among edited reads [1],fraction of microhomology deletions among edited reads [2],fraction of microhomology deletions among edited reads [3],fraction of microhomology deletions among edited reads [4],fraction of microhomology deletions among edited reads [5],fraction of microhomology deletions among edited reads (Tucidinostat (Chidamide)),fraction of microhomology deletions among edited reads (Pemetrexed),fraction of microhomology deletions among edited reads [6],fraction of microhomology deletions among edited reads [7]
"43.0 (DMSO control at this site: 1-bp insertion 0.134, MH deletion 0.714, edited 0.104) AGTTTAACTTACTCCGGCCAAAAAAGAACTGCACCTCTGGAGCGGGTTAGTGGTGGTGGTA",0.683,0.663,0.698,0.639,0.717,0.677,0.68,0.625,0.662,0.686
"44.0 (DMSO control at this site: 1-bp insertion 0.181, MH deletion 0.512, edited 0.123) ACACATACCTTCTTCGAGGCAGCCAGCATGATGAGACAGGTCTCCCACAAACACATCGTGT",0.531,0.451,0.295,0.506,0.384,0.539,0.491,0.583,0.479,0.486
"32.0 (DMSO control at this site: 1-bp insertion 0.03, MH deletion 0.85, edited 0.898) AGAAGTCCAGGATCAGGGGGACTGGGGTCGGGAGGGTGGGGCAGGAAGGAAGCCAGAATCA",0.91,0.93,0.896,0.908,0.897,0.918,0.904,0.928,0.886,0.926
"35.0 (DMSO control at this site: 1-bp insertion 0.01, MH deletion 0.72, edited 0.098) CCACTTTTAGAGAGGGTGAAAATCATCAGTTATCATCAGGGCAACAAATTGCTTTCTCCTA",0.776,0.724,0.562,0.732,0.695,0.722,0.687,0.794,0.699,0.679
"4.0 (DMSO control at this site: 1-bp insertion 0.146, MH deletion 0.523, edited 0.125) ACGCCTTAGTGCACGAGTGACGGGATAATGTGGTCTCAGGTAATTGATAGGCTTCCAACTT",0.592,0.535,0.319,0.545,0.492,0.575,0.482,0.504,0.501,0.475
46.0 TTAAGAGCAATGTTCACGCAACTTGAAATTATATCTGTGGTCTTCAAATTGTCTTTTGTCA,0.417,–,–,–,–,–,0.327,0.431,0.497,–
"31.0 (DMSO control at this site: 1-bp insertion 0.315, MH deletion 0.329, edited 0.026) ACCTCCACAGGCTGGGTGGCCCGGAGGCTGGGCGGCCCGGAGGCTGGGCTGGGCGAGTATC",0.467,0.487,–,0.512,–,–,0.459,0.605,0.333,0.391
"28.0 (DMSO control at this site: 1-bp insertion 0.035, MH deletion 0.77, edited 0.142) TGGTTCTTCCTTTGTAGAGAGTGTTCATCTGGGAATCTGGGACTTGGATGAGACAATCATT",0.794,0.755,0.768,0.777,0.747,0.768,0.739,0.737,0.748,0.76
"47.0 (DMSO control at this site: 1-bp insertion 0.095, MH deletion 0.585, edited 0.118) GAGTGGTCCCGAGCCAGGAACTGTGTGTGTTGCAGGGGGGCAGTAACTCCCCAACTCCCTC",0.57,0.469,0.319,0.528,0.477,0.494,0.442,0.503,0.389,0.453
"20.0 (DMSO control at this site: 1-bp insertion 0.349, MH deletion 0.138, edited 0.084) TACAGGTGTAGACTGGTTACGTGGCTGCGGAATTGACTGGTTACGTGGCTGCGGAATTTTG",0.246,0.159,0.0478,0.203,0.191,0.203,0.215,0.263,0.133,0.125
"39.0 (DMSO control at this site: 1-bp insertion 0.328, MH deletion 0.371, edited 0.204) CTGCACAGTCACTTAGGATAGGAGAAGATGATGTATAGGGTTTAGTGGGAGATGTTGCAAG",0.414,0.303,0.105,0.361,0.372,0.372,0.287,0.407,0.286,0.32
"3.0 (DMSO control at this site: 1-bp insertion 0.109, MH deletion 0.149, edited 0.09) TGCTAGCGCCCCCACAAAGCGGACCAGCCAGCACTATAGGGAATAAGGCCAACTTGCACCC",0.188,0.178,0.0553,0.188,0.186,0.237,0.204,0.171,0.166,0.193
"5.0 (DMSO control at this site: 1-bp insertion 0.214, MH deletion 0.567, edited 0.105) CGCTGACCCGAGACCTACGCGAACCGAAATCGGCGACCGGTGCGCAAGCAGGGCTGGCGTC",0.578,0.519,0.353,0.571,0.568,0.58,0.526,0.565,0.512,0.537
"38.0 (DMSO control at this site: 1-bp insertion 0.063, MH deletion 0.487, edited 0.17) GGGCTGGGTGCTAAAATGAGGAGCTCCAAGAAGACTGAGGTGAACCTGGAGGCCCCTGAGC",0.507,0.46,0.441,0.483,0.495,0.495,0.458,0.548,0.432,0.439
"29.0 (DMSO control at this site: 1-bp insertion 0.084, MH deletion 0.745, edited 0.133) TTGATGAACTTCCTCTTCTTCTCATGTCTCCGGTCTCCGGTAGGCCACGTGCATGGCCACT",0.751,0.667,0.482,0.692,0.702,0.741,0.686,0.691,0.696,0.662
15.0 GCGCCTCCAATGACCCAGTGGGATCCTACTCCATAATGGGATCCTGGGGATTCCTCGCTCC,0.426,–,–,0.39,–,–,0.289,–,–,–
"26.0 (DMSO control at this site: 1-bp insertion 0.518, MH deletion 0.262, edited 0.026) AGGGCGCGCCCCACGCACTCTGCGGCAAGTCCCTCTGCGGCAAGTCCTCGGCCCGGAAGAC",0.272,0.295,0.115,0.281,0.301,0.302,0.278,0.44,0.201,0.275
23.0 AGAACAAAGCGCTCATATAACGATATGGGGGGTTATGGGGGGTTGAATTGCTTCAGCACGA,–,–,–,–,–,–,–,–,–,0.856
"33.0 (DMSO control at this site: 1-bp insertion 0.008, MH deletion 0.771, edited 0.112) CATTAAGAGCAGCTGCCGGCCCCCAAGTGGACAGAGCTGGCCCTGCTGATTCAACAGTGCA",0.724,0.681,0.583,0.722,0.732,0.712,0.706,0.682,0.708,0.688
27.0 CCAGAATTAGAACATATCATCTGGACCCTTTTCCATCTGGACCCTTTTCCAGCACACCCTG,0.214,0.156,–,0.104,–,–,0.174,–,0.105,–
